Test results published in the supplement of paper PMC10849652.
Of roughly 8,800 targets only a part is listed; those with a hit were picked by preference. About 0.5% of all pairs of compound and target were hits.

These targets were tested with C#Cc1cccc(Nc2ncnc3cc(OCCOC)c(OCCOC)cc23)c1 [erlotinib] (assay: log2 fold change, soluble protein after heating vs DMSO (PISA); higher = thermal stabilisation; K562 lysate, 10 uM; active = over 0.2 and 3.5 SD of the protein, either way, in both replicates (recomputed)).
Outline: (§1)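 K562 pellets were dounce-homogenised in PBS pH 7.4 containing 1 mM MgCl2, and the crude extract, at 1 mg/mL protein, was exposed to 10 μM compound for 30 min. Aliquots were heated for 3 min across 48°C-58°C, pooled, brought to 0.5% NP-40 at 4°C and spun at 21,000xg for 90 min, with the supernatant taken as soluble protein. TMTpro 16plex LC-MS/MS with equalised channel sums quantified that protein. Values are log-two fold changes in thermal stability relative to solvent controls, taken from duplicates.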

Sequence of UniProt Q96S44 (Q96S44 whole entry, looked up): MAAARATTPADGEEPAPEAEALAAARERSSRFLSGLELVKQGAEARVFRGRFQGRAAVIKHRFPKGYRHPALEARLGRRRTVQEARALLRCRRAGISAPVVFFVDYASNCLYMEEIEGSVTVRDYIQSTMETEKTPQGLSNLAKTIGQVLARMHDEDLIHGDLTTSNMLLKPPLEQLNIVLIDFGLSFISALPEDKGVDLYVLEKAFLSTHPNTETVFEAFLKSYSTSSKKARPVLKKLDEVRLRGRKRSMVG
Sequence of UniProt Q8N0Z6 (Q8N0Z6 whole entry, looked up): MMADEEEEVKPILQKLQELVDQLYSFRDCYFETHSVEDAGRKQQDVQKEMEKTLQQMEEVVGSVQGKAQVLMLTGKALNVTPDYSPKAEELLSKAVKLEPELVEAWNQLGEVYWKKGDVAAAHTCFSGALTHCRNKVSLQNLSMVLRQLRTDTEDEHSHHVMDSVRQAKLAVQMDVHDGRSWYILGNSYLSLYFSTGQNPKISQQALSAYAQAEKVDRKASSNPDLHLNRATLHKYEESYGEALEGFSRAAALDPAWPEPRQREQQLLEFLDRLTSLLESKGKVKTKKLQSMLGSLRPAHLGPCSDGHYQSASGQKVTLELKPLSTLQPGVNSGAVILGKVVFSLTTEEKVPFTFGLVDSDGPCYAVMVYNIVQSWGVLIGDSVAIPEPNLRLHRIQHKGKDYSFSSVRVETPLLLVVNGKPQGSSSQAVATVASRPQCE
Sequence of UniProt Q14258 (Q14258 whole entry, looked up): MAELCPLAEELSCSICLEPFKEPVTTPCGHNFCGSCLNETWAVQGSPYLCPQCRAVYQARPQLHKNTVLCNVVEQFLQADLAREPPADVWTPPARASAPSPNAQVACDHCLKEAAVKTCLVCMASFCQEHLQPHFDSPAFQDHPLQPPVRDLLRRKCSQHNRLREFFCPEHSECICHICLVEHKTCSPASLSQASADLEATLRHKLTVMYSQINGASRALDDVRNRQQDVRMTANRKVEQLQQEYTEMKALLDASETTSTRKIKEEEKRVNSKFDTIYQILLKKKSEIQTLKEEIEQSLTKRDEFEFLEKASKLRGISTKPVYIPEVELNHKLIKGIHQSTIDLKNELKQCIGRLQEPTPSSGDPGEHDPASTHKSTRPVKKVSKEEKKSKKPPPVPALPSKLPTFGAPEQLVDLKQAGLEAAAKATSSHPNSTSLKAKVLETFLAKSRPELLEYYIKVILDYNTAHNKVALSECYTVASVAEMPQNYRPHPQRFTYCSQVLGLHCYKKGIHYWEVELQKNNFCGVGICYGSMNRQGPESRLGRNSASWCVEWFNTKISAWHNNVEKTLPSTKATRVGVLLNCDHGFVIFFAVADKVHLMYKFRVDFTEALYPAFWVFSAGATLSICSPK
Sequence of UniProt O95071 (O95071 whole entry, looked up): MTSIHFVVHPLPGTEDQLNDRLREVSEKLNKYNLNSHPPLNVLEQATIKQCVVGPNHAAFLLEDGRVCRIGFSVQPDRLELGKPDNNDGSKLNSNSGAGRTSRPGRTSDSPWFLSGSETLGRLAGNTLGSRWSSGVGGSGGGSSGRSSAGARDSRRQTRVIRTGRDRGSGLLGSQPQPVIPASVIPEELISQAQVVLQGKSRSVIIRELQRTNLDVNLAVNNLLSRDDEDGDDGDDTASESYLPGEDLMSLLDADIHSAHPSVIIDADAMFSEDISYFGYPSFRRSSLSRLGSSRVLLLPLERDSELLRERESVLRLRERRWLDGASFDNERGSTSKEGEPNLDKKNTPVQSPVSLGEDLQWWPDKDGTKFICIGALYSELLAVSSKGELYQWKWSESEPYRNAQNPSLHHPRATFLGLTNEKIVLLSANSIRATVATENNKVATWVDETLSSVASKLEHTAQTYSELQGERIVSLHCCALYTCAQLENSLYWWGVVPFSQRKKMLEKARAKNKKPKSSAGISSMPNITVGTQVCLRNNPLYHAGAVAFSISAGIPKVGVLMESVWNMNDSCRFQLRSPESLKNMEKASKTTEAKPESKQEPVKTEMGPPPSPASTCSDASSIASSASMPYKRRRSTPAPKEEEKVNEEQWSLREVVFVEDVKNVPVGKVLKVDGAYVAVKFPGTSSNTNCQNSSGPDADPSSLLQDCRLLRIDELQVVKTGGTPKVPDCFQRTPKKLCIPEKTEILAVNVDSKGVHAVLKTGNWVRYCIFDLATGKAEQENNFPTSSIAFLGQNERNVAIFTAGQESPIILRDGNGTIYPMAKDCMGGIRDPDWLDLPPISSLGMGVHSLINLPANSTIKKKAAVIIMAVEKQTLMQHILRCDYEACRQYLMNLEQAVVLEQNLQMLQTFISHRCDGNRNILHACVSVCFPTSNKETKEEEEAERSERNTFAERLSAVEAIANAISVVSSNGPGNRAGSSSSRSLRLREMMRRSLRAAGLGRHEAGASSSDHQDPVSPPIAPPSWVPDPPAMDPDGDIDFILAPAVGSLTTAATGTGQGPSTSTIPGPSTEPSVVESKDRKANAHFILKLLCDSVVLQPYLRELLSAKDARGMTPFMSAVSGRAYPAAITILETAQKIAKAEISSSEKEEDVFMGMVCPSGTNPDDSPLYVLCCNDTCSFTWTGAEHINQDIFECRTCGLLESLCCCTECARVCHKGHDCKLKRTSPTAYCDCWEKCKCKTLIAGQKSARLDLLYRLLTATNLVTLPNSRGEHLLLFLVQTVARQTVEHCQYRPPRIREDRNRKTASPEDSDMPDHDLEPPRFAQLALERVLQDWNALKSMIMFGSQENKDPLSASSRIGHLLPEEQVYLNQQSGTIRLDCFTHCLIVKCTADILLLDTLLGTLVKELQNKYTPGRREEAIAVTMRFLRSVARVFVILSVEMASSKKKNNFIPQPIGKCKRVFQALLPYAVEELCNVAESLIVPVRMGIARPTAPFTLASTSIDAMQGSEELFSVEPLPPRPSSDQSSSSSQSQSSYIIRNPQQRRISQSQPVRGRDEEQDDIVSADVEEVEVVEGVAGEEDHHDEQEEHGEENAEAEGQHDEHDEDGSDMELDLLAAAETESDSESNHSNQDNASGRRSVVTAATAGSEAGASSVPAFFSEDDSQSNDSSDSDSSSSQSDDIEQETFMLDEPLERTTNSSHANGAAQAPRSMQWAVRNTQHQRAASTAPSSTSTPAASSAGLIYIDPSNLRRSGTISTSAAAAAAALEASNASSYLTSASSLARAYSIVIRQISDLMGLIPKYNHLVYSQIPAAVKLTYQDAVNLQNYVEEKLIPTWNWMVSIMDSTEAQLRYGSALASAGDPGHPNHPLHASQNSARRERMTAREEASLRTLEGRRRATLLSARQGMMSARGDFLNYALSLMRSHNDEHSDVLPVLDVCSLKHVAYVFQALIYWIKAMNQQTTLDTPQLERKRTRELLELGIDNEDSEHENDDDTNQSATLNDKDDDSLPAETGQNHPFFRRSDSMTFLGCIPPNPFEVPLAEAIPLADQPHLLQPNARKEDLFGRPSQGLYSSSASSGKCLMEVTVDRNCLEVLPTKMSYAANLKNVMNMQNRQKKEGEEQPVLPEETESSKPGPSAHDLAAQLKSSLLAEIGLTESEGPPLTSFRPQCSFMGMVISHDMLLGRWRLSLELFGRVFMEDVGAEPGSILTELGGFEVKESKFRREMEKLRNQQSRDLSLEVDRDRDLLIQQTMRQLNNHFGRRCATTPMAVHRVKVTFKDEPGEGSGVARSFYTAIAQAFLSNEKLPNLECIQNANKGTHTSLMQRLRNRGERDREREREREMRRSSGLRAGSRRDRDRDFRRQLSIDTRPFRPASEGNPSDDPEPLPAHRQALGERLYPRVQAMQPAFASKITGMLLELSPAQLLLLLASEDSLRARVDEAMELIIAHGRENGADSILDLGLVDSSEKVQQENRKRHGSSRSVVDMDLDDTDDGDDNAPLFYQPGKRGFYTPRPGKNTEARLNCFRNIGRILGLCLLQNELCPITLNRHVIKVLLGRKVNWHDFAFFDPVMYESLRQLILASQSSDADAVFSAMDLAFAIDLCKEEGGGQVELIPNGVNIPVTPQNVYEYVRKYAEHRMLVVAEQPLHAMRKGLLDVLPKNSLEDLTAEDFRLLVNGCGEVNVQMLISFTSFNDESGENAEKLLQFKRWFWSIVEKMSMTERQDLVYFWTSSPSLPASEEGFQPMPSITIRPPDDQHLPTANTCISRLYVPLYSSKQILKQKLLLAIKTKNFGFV
Sequence of UniProt Q9BRZ2 (Q9BRZ2 whole entry, looked up): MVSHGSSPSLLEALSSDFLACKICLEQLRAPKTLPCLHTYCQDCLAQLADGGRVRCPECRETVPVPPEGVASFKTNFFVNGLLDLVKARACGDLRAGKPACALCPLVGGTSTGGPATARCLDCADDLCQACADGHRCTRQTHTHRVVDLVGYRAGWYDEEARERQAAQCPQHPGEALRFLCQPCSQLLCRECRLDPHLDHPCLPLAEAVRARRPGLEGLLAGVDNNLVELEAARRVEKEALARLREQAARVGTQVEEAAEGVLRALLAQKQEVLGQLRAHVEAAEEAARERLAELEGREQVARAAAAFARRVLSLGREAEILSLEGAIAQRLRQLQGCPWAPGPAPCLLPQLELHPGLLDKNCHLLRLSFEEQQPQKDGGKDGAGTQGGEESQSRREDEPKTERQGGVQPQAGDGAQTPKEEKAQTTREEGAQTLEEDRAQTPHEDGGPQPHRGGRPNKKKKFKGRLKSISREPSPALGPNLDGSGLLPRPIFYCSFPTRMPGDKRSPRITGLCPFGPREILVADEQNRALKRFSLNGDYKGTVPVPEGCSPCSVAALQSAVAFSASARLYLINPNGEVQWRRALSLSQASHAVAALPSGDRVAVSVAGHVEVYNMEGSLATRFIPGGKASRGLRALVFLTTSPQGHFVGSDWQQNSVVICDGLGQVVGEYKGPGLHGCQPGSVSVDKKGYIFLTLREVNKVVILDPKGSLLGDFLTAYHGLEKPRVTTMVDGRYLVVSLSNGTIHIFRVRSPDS
Sequence of UniProt P51668 (P51668 whole entry, looked up): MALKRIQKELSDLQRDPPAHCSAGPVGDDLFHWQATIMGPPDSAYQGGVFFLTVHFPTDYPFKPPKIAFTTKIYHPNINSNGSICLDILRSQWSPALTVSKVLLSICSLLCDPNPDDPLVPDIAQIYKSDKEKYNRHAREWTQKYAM

log2 fold change, inactive:
TRIM25 (UniProt Q14258) -0.01
UBE2D1 (UniProt P51668) -0.043
TPP2 (UniProt Q5VZU9) 0.043
TRMT12 (UniProt Q53H54) 0.065
TCAF2 (UniProt A6NFQ2) -0.006
TRIM56 (UniProt Q9BRZ2) 0.053
TTC27 (UniProt Q6P3X3) 0.017
UBR5 (UniProt O95071) 0.005
TROAP (UniProt Q12815) -0.023
TUBGCP2 isoform 4 (UniProt Q9BSJ2) 0.036
TTC5 (UniProt Q8N0Z6) -0.015
TRIM33 (UniProt H0Y612) -0.006
TP53RK (UniProt Q96S44) -0.005
TFCP2 (UniProt Q12800) -0.035
TIAL1 isoform 2 (UniProt Q01085) 0.015
TRIM65 (UniProt Q6PJ69) 0.047
TTF2 (UniProt Q9UNY4) 0.043
TRAPPC9 isoform 2 (UniProt Q96Q05) 0.033

The targets below were run with C/C(=N\NC(=O)C1=CC(=CC=C1)S(=O)(=O)N2CCOCC2)/C3=C(C=CC(=C3)Cl)O in the same assay as above.
Outline: as §1

log2 fold change, inactive:
TOR3A (UniProt Q9H497) 0.002
TRAF2 isoform 2 (UniProt Q12933) -0.002
TBRG4 (UniProt Q969Z0) -0.048
TBL3 (UniProt Q12788) -0.001
UBE3B (UniProt Q7Z3V4) -0.218
TRA2A (UniProt Q13595) -0.261
TJP1 isoform 2 (UniProt Q07157) 0
TPM4 isoform 2 (UniProt P67936) 0.011
TUBGCP3 (UniProt Q96CW5) 0.021
TGOLN2 isoform 7 (UniProt O43493) 0.007
TSPAN13 (UniProt O95857) 0.053
TIMELESS (UniProt Q9UNS1) 0.069
TRMT2A (UniProt Q8IZ69) -0.015
TTC12 isoform 2 (UniProt Q9H892) -0.051
TMPO (UniProt P42167) 0.021
TBK1 (UniProt Q9UHD2) -0.066
TGFBRAP1 (UniProt Q8WUH2) 0.057
TMEM14C (UniProt Q9P0S9) -0.201
TMEM164 (UniProt Q5U3C3) -0.141
TPM3 (UniProt P06753) 0.027
TTI2 (UniProt Q6NXR4) 0.037
TBC1D23 (UniProt Q9NUY8) -0.01
TRIM25 (UniProt Q14258) -0.024
UBE2D1 (UniProt P51668) 0.008
TPP2 (UniProt Q5VZU9) -0.036
TRMT12 (UniProt Q53H54) 0.01
TCAF2 (UniProt A6NFQ2) -0.218
TRIM56 (UniProt Q9BRZ2) -0.021
TTC27 (UniProt Q6P3X3) 0.018
UBR5 (UniProt O95071) -0.029
TROAP (UniProt Q12815) -0.02
TUBGCP2 isoform 4 (UniProt Q9BSJ2) -0.048
TTC5 (UniProt Q8N0Z6) -0.089
TRIM33 (UniProt H0Y612) -0.002
TP53RK (UniProt Q96S44) 0.025
TFCP2 (UniProt Q12800) 0.08
TIAL1 isoform 2 (UniProt Q01085) -0.001
TRIM65 (UniProt Q6PJ69) -0.072
TTF2 (UniProt Q9UNY4) -0.003
TRAPPC9 isoform 2 (UniProt Q96Q05) 0.113

These targets were tested with C1=CC(=CC=C1C2=NC3=C(N2)C=C(C=C3)C(=O)N)OC4=CC=C(C=C4)Cl in the same assay as above.
Outline: as §1

log2 fold change, inactive:
TOR3A (UniProt Q9H497) 0.006
TRAF2 isoform 2 (UniProt Q12933) 0.008
TBRG4 (UniProt Q969Z0) -0.036
TBL3 (UniProt Q12788) -0.071
UBE3B (UniProt Q7Z3V4) -0.3
TRA2A (UniProt Q13595) -0.092
TJP1 isoform 2 (UniProt Q07157) 0.037
TPM4 isoform 2 (UniProt P67936) -0.048
TUBGCP3 (UniProt Q96CW5) -0.054
TGOLN2 isoform 7 (UniProt O43493) 0
TSPAN13 (UniProt O95857) 0.06
TIMELESS (UniProt Q9UNS1) -0.083
TRMT2A (UniProt Q8IZ69) -0.007
TTC12 isoform 2 (UniProt Q9H892) 0.055
TMPO (UniProt P42167) -0.021
TBK1 (UniProt Q9UHD2) -0.03
TGFBRAP1 (UniProt Q8WUH2) -0.016
TMEM14C (UniProt Q9P0S9) 0.046
TMEM164 (UniProt Q5U3C3) -0.009
TPM3 (UniProt P06753) -0.026
TTI2 (UniProt Q6NXR4) 0.023
TBC1D23 (UniProt Q9NUY8) 0.017
TRIM25 (UniProt Q14258) 0.028
UBE2D1 (UniProt P51668) 0.072
TPP2 (UniProt Q5VZU9) 0.086
TRMT12 (UniProt Q53H54) 0.018
TCAF2 (UniProt A6NFQ2) -0.003
TRIM56 (UniProt Q9BRZ2) 0.021
TTC27 (UniProt Q6P3X3) -0.043
UBR5 (UniProt O95071) -0.024
TROAP (UniProt Q12815) 0.028
TUBGCP2 isoform 4 (UniProt Q9BSJ2) 0.012
TTC5 (UniProt Q8N0Z6) -0.014
TRIM33 (UniProt H0Y612) 0.05
TP53RK (UniProt Q96S44) 0.038
TFCP2 (UniProt Q12800) -0.115
TIAL1 isoform 2 (UniProt Q01085) 0.023
TRIM65 (UniProt Q6PJ69) -0.008
TTF2 (UniProt Q9UNY4) 0.063
TRAPPC9 isoform 2 (UniProt Q96Q05) -0.01
